How the values were obtained:
Assay in all cases: PBM; 200 nM protein, PBS
Details in all cases: dsDNA, one strand shown
[1] = biological target: CRX (Homo sapiens, UniProt O43186 26-111)
[2] = biological target: HOXC10 (Homo sapiens, UniProt Q9NYD6 254-340)
[3] = biological target: CRX (Homo sapiens, UniProt O43186 26-111, E42D)
[4] = biological target: ALX3 (Homo sapiens, UniProt O95076 139-225, N203Q)
[5] = biological target: HOXC10 (Homo sapiens, UniProt Q9NYD6 254-340, K271E)
[6] = biological target: CRX (Homo sapiens, UniProt O43186 26-111, R41L)
Sequence of CRX (Homo sapiens, UniProt O43186 26-111, R41L) (O43186 26-111 R41L): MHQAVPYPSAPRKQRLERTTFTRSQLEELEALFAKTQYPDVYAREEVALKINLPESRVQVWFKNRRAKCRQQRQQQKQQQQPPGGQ

[7] = biological target: ALX4 (Homo sapiens, UniProt Q9H161 200-286)
Sequence of ALX4 (Homo sapiens, UniProt Q9H161 200-286) (Q9H161 200-286): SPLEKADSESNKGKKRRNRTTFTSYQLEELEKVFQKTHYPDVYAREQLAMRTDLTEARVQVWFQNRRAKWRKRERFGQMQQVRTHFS

[8] = biological target: ALX4 (Homo sapiens, UniProt Q9H161 200-286, Q225E)
Sequence of ALX4 (Homo sapiens, UniProt Q9H161 200-286, Q225E) (Q9H161 200-286 Q225E): as the sequence (Q9H161 200-286) above, with Q26E counted along it

[9] = biological target: HOXA2 (Homo sapiens, UniProt O43364 129-215, R185T)
Sequence of HOXA2 (Homo sapiens, UniProt O43364 129-215, R185T) (O43364 129-215 R185T): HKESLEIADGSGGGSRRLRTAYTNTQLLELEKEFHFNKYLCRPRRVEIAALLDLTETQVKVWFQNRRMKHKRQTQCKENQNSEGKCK

[10] = biological target: ALX1 (Homo sapiens, UniProt Q15699 118-204, L144V)
Sequence of ALX1 (Homo sapiens, UniProt Q15699 118-204, L144V) (Q15699 118-204 L144V): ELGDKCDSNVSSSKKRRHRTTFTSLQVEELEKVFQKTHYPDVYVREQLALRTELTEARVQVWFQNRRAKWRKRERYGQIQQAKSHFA

[11] = biological target: HOXA2 (Homo sapiens, UniProt O43364 129-215, R185K)
Sequence of HOXA2 (Homo sapiens, UniProt O43364 129-215, R185K) (O43364 129-215 R185K): as the sequence (O43364 129-215 R185T) above, with T57K counted along it

[12] = biological target: ALX1 (Homo sapiens, UniProt Q15699 118-204, L144R)
Sequence of ALX1 (Homo sapiens, UniProt Q15699 118-204, L144R) (Q15699 118-204 L144R): as the sequence (Q15699 118-204 L144V) above, with V27R counted along it

[13] = biological target: HOXA2 (Homo sapiens, UniProt O43364 129-215, Y150S)
Sequence of HOXA2 (Homo sapiens, UniProt O43364 129-215, Y150S) (O43364 129-215 Y150S): as the sequence (O43364 129-215 R185T) above, with Y22S, T57R counted along it

[14] = biological target: ALX1 (Homo sapiens, UniProt Q15699 118-204)
Sequence of ALX1 (Homo sapiens, UniProt Q15699 118-204) (Q15699 118-204): as the sequence (Q15699 118-204 L144V) above, with V27L counted along it

[15] = biological target: HOXA2 (Homo sapiens, UniProt O43364 129-215)
Sequence of HOXA2 (Homo sapiens, UniProt O43364 129-215) (O43364 129-215): as the sequence (O43364 129-215 R185T) above, with T57R counted along it

[16] = biological target: T1, VENTX (Homo sapiens, UniProt O95231 78-163, Y115F)
T1 sequence: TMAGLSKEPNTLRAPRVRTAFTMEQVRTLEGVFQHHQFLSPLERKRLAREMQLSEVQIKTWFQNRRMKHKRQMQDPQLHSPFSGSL

[17] = biological target: PRRX1 (Homo sapiens, UniProt P54821 80-166, F113S)
Sequence of PRRX1 (Homo sapiens, UniProt P54821 80-166, F113S) (P54821 80-166 F113S): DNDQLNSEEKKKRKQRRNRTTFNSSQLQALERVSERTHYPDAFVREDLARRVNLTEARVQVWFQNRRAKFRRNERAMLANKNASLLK

[18] = biological target: PRRX1 (Homo sapiens, UniProt P54821 80-166)
Sequence of PRRX1 (Homo sapiens, UniProt P54821 80-166) (P54821 80-166): as the sequence (P54821 80-166 F113S) above, with S34F counted along it

[19] = biological target: T2, SIX6 (Homo sapiens, UniProt O95475 114-200, T165P)
T2 sequence: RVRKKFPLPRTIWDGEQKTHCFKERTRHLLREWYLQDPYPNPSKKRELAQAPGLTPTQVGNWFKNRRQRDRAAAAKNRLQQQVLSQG

[20] = biological target: HOXB6 (Homo sapiens, UniProt P17509 132-218, K202E)
Sequence of HOXB6 (Homo sapiens, UniProt P17509 132-218, K202E) (P17509 132-218 K202E): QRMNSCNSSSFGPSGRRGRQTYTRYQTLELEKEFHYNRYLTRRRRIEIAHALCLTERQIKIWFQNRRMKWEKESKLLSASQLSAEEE

[21] = biological target: HOXB6 (Homo sapiens, UniProt P17509 132-218)
Sequence of HOXB6 (Homo sapiens, UniProt P17509 132-218) (P17509 132-218): as the sequence (P17509 132-218 K202E) above, with E71K counted along it

[22] = biological target: PITX2 (Homo sapiens, UniProt Q99697 72-157)

Sequence of CRX (Homo sapiens, UniProt O43186 26-111, E42D) (O43186 26-111 E42D): as the sequence (O43186 26-111 R41L) above, with L16R, E17D counted along it
Sequence of CRX (Homo sapiens, UniProt O43186 26-111) (O43186 26-111): as the sequence (O43186 26-111 R41L) above, with L16R counted along it
Sequence of ALX3 (O95076 139-225 N203Q): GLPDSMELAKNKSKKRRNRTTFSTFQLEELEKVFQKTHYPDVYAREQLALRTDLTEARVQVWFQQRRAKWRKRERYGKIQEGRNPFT
Sequence of HOXC10 (Homo sapiens, UniProt Q9NYD6 254-340) (Q9NYD6 254-340): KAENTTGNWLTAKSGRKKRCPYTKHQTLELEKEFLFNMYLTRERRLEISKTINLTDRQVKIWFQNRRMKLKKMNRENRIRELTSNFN
Sequence of HOXC10 (Homo sapiens, UniProt Q9NYD6 254-340, K271E) (Q9NYD6 254-340 K271E): as the sequence (Q9NYD6 254-340) above, with K18E counted along it

CCTTATTA
binding signal [1]: 11 upbm affinity estimate (log intensity, higher = more binding, comparable within an allelic series) | binding signal [2]: 11.3 upbm affinity estimate (log intensity, higher = more binding, comparable within an allelic series) | binding signal [3]: 10.9 upbm affinity estimate (log intensity, higher = more binding, comparable within an allelic series) | binding signal [4]: 8.6 upbm affinity estimate (log intensity, higher = more binding, comparable within an allelic series) | binding signal [5]: 11.2 upbm affinity estimate (log intensity, higher = more binding, comparable within an allelic series) | binding signal [6]: 10.4 upbm affinity estimate (log intensity, higher = more binding, comparable within an allelic series)

ACCGGGCG
binding signal [1]: 7.62 upbm affinity estimate (log intensity, higher = more binding, comparable within an allelic series) | binding signal [7]: 7.78 upbm affinity estimate (log intensity, higher = more binding, comparable within an allelic series) | binding signal [8]: 7.99 upbm affinity estimate (log intensity, higher = more binding, comparable within an allelic series) | binding signal [9]: 6.76 upbm affinity estimate (log intensity, higher = more binding, comparable within an allelic series) | binding signal [3]: 7.73 upbm affinity estimate (log intensity, higher = more binding, comparable within an allelic series) | binding signal [10]: 6.09 upbm affinity estimate (log intensity, higher = more binding, comparable within an allelic series) | binding signal [11]: 10.3 upbm affinity estimate (log intensity, higher = more binding, comparable within an allelic series) | binding signal [12]: 6.25 upbm affinity estimate (log intensity, higher = more binding, comparable within an allelic series) | binding signal [13]: 10.3 upbm affinity estimate (log intensity, higher = more binding, comparable within an allelic series) | binding signal [6]: 7.79 upbm affinity estimate (log intensity, higher = more binding, comparable within an allelic series) | binding signal [14]: 6.19 upbm affinity estimate (log intensity, higher = more binding, comparable within an allelic series) | binding signal [15]: 7.26 upbm affinity estimate (log intensity, higher = more binding, comparable within an allelic series)

CACCGGAG
binding signal [1]: 8.14 upbm affinity estimate (log intensity, higher = more binding, comparable within an allelic series) | binding signal [7]: 8.15 upbm affinity estimate (log intensity, higher = more binding, comparable within an allelic series) | binding signal [8]: 8.15 upbm affinity estimate (log intensity, higher = more binding, comparable within an allelic series) | binding signal [3]: 8.3 upbm affinity estimate (log intensity, higher = more binding, comparable within an allelic series) | binding signal [6]: 8.27 upbm affinity estimate (log intensity, higher = more binding, comparable within an allelic series)

GTGATTAA
binding signal [1]: 12.3 upbm affinity estimate (log intensity, higher = more binding, comparable within an allelic series) | binding signal [16]: 11.5 upbm affinity estimate (log intensity, higher = more binding, comparable within an allelic series) | binding signal [9]: 12.7 upbm affinity estimate (log intensity, higher = more binding, comparable within an allelic series) | binding signal [3]: 12.2 upbm affinity estimate (log intensity, higher = more binding, comparable within an allelic series) | binding signal [11]: 13.2 upbm affinity estimate (log intensity, higher = more binding, comparable within an allelic series) | binding signal [6]: 11.7 upbm affinity estimate (log intensity, higher = more binding, comparable within an allelic series)

GGTTAAAC
binding signal [1]: 10.2 upbm affinity estimate (log intensity, higher = more binding, comparable within an allelic series) | binding signal [3]: 9.96 upbm affinity estimate (log intensity, higher = more binding, comparable within an allelic series)

ACTGCGTG
binding signal [1]: 8.27 upbm affinity estimate (log intensity, higher = more binding, comparable within an allelic series) | binding signal [17]: 9.32 upbm affinity estimate (log intensity, higher = more binding, comparable within an allelic series) | binding signal [3]: 8.35 upbm affinity estimate (log intensity, higher = more binding, comparable within an allelic series) | binding signal [6]: 8.29 upbm affinity estimate (log intensity, higher = more binding, comparable within an allelic series) | binding signal [18]: 9.57 upbm affinity estimate (log intensity, higher = more binding, comparable within an allelic series)

GCGGATCA
binding signal [1]: 11.3 upbm affinity estimate (log intensity, higher = more binding, comparable within an allelic series) | binding signal [19]: 9.3 upbm affinity estimate (log intensity, higher = more binding, comparable within an allelic series) | binding signal [3]: 11.2 upbm affinity estimate (log intensity, higher = more binding, comparable within an allelic series) | binding signal [6]: 10.8 upbm affinity estimate (log intensity, higher = more binding, comparable within an allelic series)

GGGACCCC
binding signal [1]: 8.14 upbm affinity estimate (log intensity, higher = more binding, comparable within an allelic series) | binding signal [20]: 8.9 upbm affinity estimate (log intensity, higher = more binding, comparable within an allelic series) | binding signal [3]: 8.1 upbm affinity estimate (log intensity, higher = more binding, comparable within an allelic series) | binding signal [6]: 8.05 upbm affinity estimate (log intensity, higher = more binding, comparable within an allelic series) | binding signal [21]: 9.08 upbm affinity estimate (log intensity, higher = more binding, comparable within an allelic series)

AGGATTAG
binding signal [1]: 13.5 upbm affinity estimate (log intensity, higher = more binding, comparable within an allelic series) | binding signal [9]: 9.36 upbm affinity estimate (log intensity, higher = more binding, comparable within an allelic series) | binding signal [3]: 13.5 upbm affinity estimate (log intensity, higher = more binding, comparable within an allelic series) | binding signal [22]: 13.2 upbm affinity estimate (log intensity, higher = more binding, comparable within an allelic series) | binding signal [13]: 10.7 upbm affinity estimate (log intensity, higher = more binding, comparable within an allelic series) | binding signal [6]: 13.3 upbm affinity estimate (log intensity, higher = more binding, comparable within an allelic series) | binding signal [15]: 9.15 upbm affinity estimate (log intensity, higher = more binding, comparable within an allelic series)
